# PubChem BioAssay (NCATS)
# Calls of active or inactive are those of the source. The call rests on the fitted dose curve; in most records, active means well fitted activation curve with a large enough effect; inconclusive means small, poorly fitted or top-dose-only effect; inactive means no such curve, though single readings can be large or run the other way.
# Target: Parathyroid hormone/parathyroid hormone-related peptide receptor (Homo sapiens) (UniProt Q03431)
# Test: qHTS for PTHR1 Agonists: Optimization Screen against the NCGC LOPAC library (AID 1347079)
# Conditions: HEK293 GP2 PTHR1 GloSensor cAMP luminescence, 1 h; series mostly up to 57.1 µM
# Source text: The goal of the proposed studies is to discover new compounds that act as potent agonists on the parathyroid hormone receptor type-1 (PTHR1). The PTHR1 plays critical roles in maintaining blood calcium and phosphate levels, as well as in controlling bone remodeling. PTHR1 agonists could thus be useful for treating diseases such as hypoparathyroidism and osteoporosis. In the former disease, an agonist drug would help maintain normal blood calcium and phosphate levels under conditions of parathyroid hormone deficiency. In the latter disease, an agonist drug would stimulate new bone formation and thus reduce the risk of fracture, under conditions of bone fragility, as occurs in aging. We performed an optimization assay of the quantitative high-throughput screening (qHTS) for the parathyroid hormone receptor type-1 (PTHR1) against the NCGC LOPAC library collection of […] compounds using a unique HEK-293-derived cell line (GP2) that expresses the PTHR1 and a GloSensor cAMP reporter construct. Increase in signal (activation / agonist) is the desired outcome for compounds of interest. NIH Chemical Genomics Center [NCGC] NIH Molecular Libraries Probe Production Centers Network [MLPCN] MLPCN Grant: P01 DK011794 Assay Submitter (PI): Thomas Gardella PhD, Massachusetts General Hospital
# Reagents / Controls: M-PTH (1-15) peptide hormone fragments was provided by the assay provider and was used as a control. Column 1 was treated with M-PTH titration (1:2 dilution) beginning with a final concentration of 10uM. Column 2 was treated with M-PTH final concentration of 10uM. Columns 3 and 4 were treated with DMSO only to assess background and noise signal. Assay Steps: Four microLiter of cells suspension was dispensed in a 1536-well assay plate at a final density of 3000 cells/well. The plates were incubated overnight, after which 4uL of 0.5mM of BloTium Luciferin plus 0.5mM IBMX was added. Next, the plate was incubated at 37C for 1hr before 23nL of compound (at various final concentrations from 40uM to 0.32uM) and control were added using a 1536-well array Kalypsys pin-tool. The treated plates were again incubated at 37C for another hour. Luminescence signal was obtained using the PerkinElmer ViewLux plate reader after 15min or room temperature incubation.
# Parathyroid hormone/parathyroid hormone-related peptide receptor (Homo sapiens), sequence (Q03431 whole entry, looked up): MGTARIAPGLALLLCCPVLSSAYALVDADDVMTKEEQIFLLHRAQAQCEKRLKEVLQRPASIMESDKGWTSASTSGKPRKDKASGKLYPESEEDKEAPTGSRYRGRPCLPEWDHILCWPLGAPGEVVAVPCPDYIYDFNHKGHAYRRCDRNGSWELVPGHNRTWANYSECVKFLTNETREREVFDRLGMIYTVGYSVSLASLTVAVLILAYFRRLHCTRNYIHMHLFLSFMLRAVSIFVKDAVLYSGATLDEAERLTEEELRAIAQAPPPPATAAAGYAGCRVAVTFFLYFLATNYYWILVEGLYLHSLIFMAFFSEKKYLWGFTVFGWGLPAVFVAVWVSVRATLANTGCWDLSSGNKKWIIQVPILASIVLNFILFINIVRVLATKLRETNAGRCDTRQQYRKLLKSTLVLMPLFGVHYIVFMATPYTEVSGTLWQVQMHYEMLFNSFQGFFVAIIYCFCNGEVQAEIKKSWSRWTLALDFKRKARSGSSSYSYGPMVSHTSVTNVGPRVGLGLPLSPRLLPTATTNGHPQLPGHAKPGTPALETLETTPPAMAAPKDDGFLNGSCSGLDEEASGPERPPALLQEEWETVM
row,SMILES,outcome
1,CN/C(=C\[N+](=O)[O-])NCCSCc1ccc(CN(C)C)o1,inactive
2,CC(C)(C)c1ccc(C(=O)CCCN2CCC(OC(c3ccccc3)c3ccccc3)CC2)cc1,inactive
3,O=C(CCNNC(=O)c1ccncc1)NCc1ccccc1,inactive
4,NC(=O)N1c2ccccc2C=Cc2ccccc21,inactive
5,CC(C(=O)O)c1ccc(CC2CCCC2=O)cc1 (stereo not given),inactive
6,C[C@]12C=CC(=O)C=C1CC[C@H]1[C@@H]3C[C@@H](O)[C@](O)(C(=O)CO)[C@@]3(C)C[C@H](O)[C@@]12F,inactive
7,C[C@]12CC[C@@H]3c4ccc(O)cc4C[C@@H](CCCCCCCCCS(=O)CCCC(F)(F)C(F)(F)F)[C@H]3[C@@H]1CC[C@@H]2O (stereo not given in full),inactive
8,CN(C)[C@@H]1C(=O)C(C(N)=O)=C(O)[C@@]2(O)C(=O)C3=C(O)c4c(O)ccc(Cl)c4[C@@H](O)[C@H]3C[C@@H]12,inactive
9,Cc1ccc(S(=O)(=O)NC(=O)NN2CCCCCC2)cc1,inactive
10,NC/C=C/C(=O)O,inactive
11,CN(C)CCCN1c2ccccc2Sc2ccc(C(F)(F)F)cc21,inactive
12,CC(=O)Nc1nnc(S(N)(=O)=O)s1,inactive
13,NC(=O)c1ncn([C@@H]2O[C@H](CO)[C@@H](O)[C@H]2O)c1O,inactive
14,COC(=O)[C@H]1[C@H]2C[C@@H]3c4[nH]c5cc(OC)ccc5c4CCN3C[C@H]2C[C@@H](OC(=O)c2cc(OC)c(OC)c(OC)c2)[C@@H]1OC,inactive
15,CNCCCN1c2ccccc2CCc2ccccc21,inactive
16,CN(C(=O)CCCOc1ccc2[nH]c(=O)ccc2c1)C1CCCCC1,inactive
17,CC(C)NCC(O)c1cc(O)cc(O)c1 (stereo not given),inactive
18,Brc1c(NC2=NCCN2)ccc2nccnc12,inactive
19,CCN(CC)CCCN(c1ccccc1)C1Cc2ccccc2C1,inactive
20,CCc1cccc(N(C)C(N)=Nc2cccc3ccccc23)c1,inactive

row,SMILES,outcome
1,COc1ccc(CN(CCN(C)C)c2ccccn2)cc1,inactive
2,O=c1[nH]c(=O)n([C@H]2C[C@H](O)[C@@H](CO)O2)cc1Br,inactive
3,Cc1nc2c([nH]1)c(=O)n(C)c(=O)n2Cc1ccco1,inactive
4,O=C(O)CP(=O)(O)O,inactive
5,CCn1cc(C(=O)O)c(=O)c2cc3c(cc21)OCO3,inactive
6,Cc1nnc(SCC2=C(C(=O)O)N3C(=O)[C@@H](NC(=O)Cn4cnnn4)[C@H]3SC2)s1,inactive
7,Nc1nc(N)c2nc(-c3ccccc3)c(N)nc2n1,inactive
8,CCN(CC)CC(=O)Nc1c(C)cccc1C,inactive
9,O=C(CCCN1CCC(O)(c2cccc(C(F)(F)F)c2)CC1)c1ccc(F)cc1,inactive
10,COCCCC/C(=N\OCCN)c1ccc(C(F)(F)F)cc1,inactive
11,C=CCc1ccccc1OCC(O)CNC(C)C (stereo not given),inactive
12,CN1C[C@H](C(=O)N[C@]2(C)O[C@@]3(O)[C@@H]4CCCN4C(=O)[C@H](Cc4ccccc4)N3C2=O)C[C@@H]2c3cccc4[nH]cc(c34)C[C@H]21,inactive
13,CC(=O)[C@]1(O)Cc2c(O)c3c(c(O)c2[C@@H](O[C@H]2C[C@H](N)[C@H](O)[C@H](C)O2)C1)C(=O)c1ccccc1C3=O,inactive
14,CCCNC(C)C(=O)Nc1ccccc1C (stereo not given),inactive
15,CC[N+](C)(C)c1cccc(O)c1,inactive
16,C[N+](C)(C)CCCCCCCCCC[N+](C)(C)C,inactive
17,CC(=O)OCC1=C(C(=O)O)N2C(=O)[C@@H](NC(=O)Cc3cccs3)[C@H]2SC1,inactive
18,COCC(=O)O[C@]1(CCN(C)CCCc2nc3ccccc3[nH]2)CCc2cc(F)ccc2[C@@H]1C(C)C,inactive
19,CCc1c(C)[nH]c2c1C(=O)C(CN1CCOCC1)CC2 (stereo not given),inactive
20,CCN(CC)CCOCCOC(=O)C1(c2ccccc2)CCCC1,inactive
